The source of these data is PubChem BioAssay (NCI).

This is part of a sample that, as a whole, favours compounds with a hit. Of some 79,000 tested, about 15% had one in any assay. A number with no mark means an inactive call. Calls of active or inactive are those of the source. Cut-off read from the data, not from the text of the source: active = growth inhibition above about 70%; inactive = the rest.

This assay is described as follows: NCI Yeast Anticancer Drug Screen. Data for the sgs1 mgt1 strain (AID 161).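 Note: 0% = growth of cultures given vehicle only.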 The following applies: S. cerevisiae sgs1 mgt1 strain, active compounds read high. The method, then: Growth inhibition of yeast strains with defined genetic alterations is measured as a screen for potential anti-cancer activity. Selected strains with alterations in DNA damage repair or cell cycle control were exposed to compounds and growth inhibition was measured relative to vehicle treated controls. The strain used in this assay is sgs1 mgt1

Setting [1] is: at 5.0 µM (retest, dose inferred, filed as 0.5).
Where [2] appears, read: at 50.0 µM (retest, dose inferred, filed as 5.0).

Take `NC1=CC(=O)c2ccccc2C1=O`: the growth inhibition is 26% under setting [1], 57% under setting [2] and 85.2% (active) (at 50.0 µM).
The matching figures for `N#CSCc1c(Cl)cccc1Cl`: 18%, 92% (active) and 82.7% (active).
The matching figures for `NNC(=O)c1c(SCc2ccccc2)nc2c3ccccc3ccn12`: 42%, 90% (active) and 52.6%.
The matching figures for `[N-]=[N+]=Nc1c(Cc2ccccc2)c(=O)oc2ccccc12`: 3%, 73% (active) and 75.7% (active).
With `C[C@]12CC[C@H](O)C[C@@H]1CC[C@@H]1[C@@H]2C(=O)C[C@]2(C)C3=CC(=O)O[C@H]3C[C@@H]12`, the growth inhibition reads like this: under setting [1], 32%; under setting [2], 98% (active); (at 50.0 µM) 94% (active).
For the compound `COC(=O)c1cccc2cccc(C(=O)Nc3ccc(Cl)cc3)c12`, the growth inhibition reads like this: under setting [1], 58%; under setting [2], 100% (active); (at 50.0 µM) 92.3% (active).
The matching figures for `Clc1ccc2[nH]c(-c3ccccc3)c(-c3ccccn3)c2c1`: 93% (active), 98% (active) and 97.7% (active).
For `CN(C)c1ccc(C2C=C(c3ccccc3)Oc3ccccc32)cc1` (configuration not stated) the same measures were 97% (active), 97% (active) and 96.9% (active).
`CC(=O)Nc1ccc(C(=O)n2[nH]c(C)c(/C=C3\C(=O)C=Cc4ccccc43)c2=O)cc1`: the growth inhibition is, setting by setting: under setting [1], 15%; under setting [2], 99% (active); (at 50.0 µM) 99.4% (active).
Regarding `CC(=O)c1ccc(Br)cc1NC1=CC(=O)c2ncccc2C1=O`, the growth inhibition was 81% (active) under setting [1], 96% (active) under setting [2] and 88.8% (active) (at 50.0 µM).
For `O=S1(=O)CS(=O)(=O)OCCCO1` the same measures were 7%, 15% and -23.4%.
The matching figures for `Cc1[nH]c2ccccc2c1/C=C1\C(=O)C2CCC1C2` (configuration not stated): -6%, 92% (active) and 71.3% (active).
The matching figures for `COC(=O)c1cc2c(c(C(=O)OC)c1O)C(=O)C=CC2=O`: 5%, 80% (active) and 80% (active).
As for `COC(=O)c1[nH]c(=O)c(C#N)c(C(=O)OC)c1C(=O)c1ccc(Cl)c(Cl)c1`, the growth inhibition under setting [1] is 23%, the growth inhibition under setting [2] is 72% (active) and the growth inhibition (at 50.0 µM) was 95.4% (active).
